This note sets out measurements from ChEMBL document CHEMBL1157539, “Thousands of chemical starting points for antimalarial lead identification” (Nature, 2010).

Holding throughout (format): functional
For assay [1], the system named is Plasmodium falciparum. Briefly: GSK_TCMDC: Inhibition of Plasmodium falciparum 3D7 in whole red blood cells, using parasite LDH activity as an index of growth. Test compounds present at 2uM.
Assay [2] concerns Plasmodium falciparum. Briefly: GSK_TCMDC: Inhibition of Plasmodium falciparum Dd2 in whole red blood cells, using parasite LDH activity as an index of growth. Test compounds present at 2uM.
The subject of assay [3] is HepG2. Briefly: GSK_TCMDC: Percent inhibition of human HepG2 cell line. Test compounds present at 10uM.

What is called Inhibition is the relative decrease from the control value, in per cent. Read a high Inhibition as a response far below the control. Take `CC(C)c1ccc(S(=O)(=O)N(c2ccc3c(c2)OCO3)C2CCN(Cc3ccccc3)C2)cc1` (configuration not stated): the Inhibition in assay [1] is listed as 100%; in assay [2], 92%; in assay [3] it was 1%.

`CCC(C)OC(=O)C1=C(C)NC2=C(C(=O)CC(c3ccc(OC)c(OC)c3)C2)C1c1ccc(O)cc1` (configuration not stated): the Inhibition in assay [1] was 100%; in assay [2], 97%; in assay [3], 3%.

In the case of `C=CCOC(=O)N1CCC(CNCc2cccc(-c3cccc(-c4nc5cccc(C)c5[nH]4)c3)c2)C1.O=C(O)C(F)(F)F` (configuration not stated), the Inhibition in assay [1] is recorded as 100%; in assay [2] it was 69%; in assay [3], 22%.

In the case of `CCC(CC)CN1C(=O)C(c2ccccc2)(c2ccccc2)N=C1N.O=CO`, the Inhibition was determined as 97% in assay [1], 81% in assay [2] and 14% in assay [3].
